Records with an inconclusive call do not appear. Unmarked numbers belong to inactive results. Calls follow the shape of the dose curve; as a rule, active = well fitted cell-killing curve with a large enough effect; inconclusive = small, poorly fitted or top-dose-only effect, or effect the other way; inactive = flat fitted curve, though single readings scatter.
Test system: SKOV3
Assay: Primary qHTS to identify gynecologic anti-cancer compounds using libraries of approved drugs and bioactive compounds (AID 1345084); also: nearly all actives have a fitted effect of over 55% in size
Settings: Gynecologic cancer cell panel viability, ATPlite luminescence, 48 h; series mostly up to 57.5 µM; activity change, negative = cytotoxicity: at the top concentration
Outline: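 ATP-based viability (ATPlite), 1,000 cells/well, 16 h pre-incubation, 48 h compound at 37 C, 5% CO2, 15 min RT before read.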
% is scaled to controls: 0 for no effect and ±100 for the full control effect.

Row | Structure (SMILES) | activity change, negative = cytotoxicity
1 | CC(CC(C)O[C@@H]1O[C@H](CO)[C@@H](O)[C@H](O)[C@H]1O)OC(=O)/C=C/c1ccc(O)cc1 (some centres undefined) | -1.57% [at 25.3 µM]
2 | C=C(C)[C@@H]1CC[C@]2(C(=O)O)CC[C@]3(C)[C@H](CCC4[C@@]5(C)CCC(=O)C(C)(C)C5C(O)C[C@]43C)C12 (some centres undefined) | 22.1% [at 25.3 µM]
3 | O=C(O)/C=C/c1ccc2occc2c1O[C@@H]1O[C@H](CO)[C@@H](O)[C@H](O)[C@H]1O | -7.61% [at 38.5 µM]
4 | O=C(O)CC1(O)C(=O)Nc2ccccc21 (centres undefined) | 0%
5 | CS(=O)(=O)c1ccccc1N1CCN(c2nc3c(c(=O)[nH]2)CSCC3)CC1 | 2.31%
6 | COC(=O)C1=CO[C@@H](O[C@@H]2O[C@H](CO)[C@@H](O)[C@H](O)[C@H]2O)[C@@H]2[C@@H](C)[C@@H](OC(=O)/C=C/c3ccccc3)[C@@H](O)[C@H]12 | 3.52% [at 25.3 µM]
7 | CC1C(=O)OCC2=CC[N+]3([O-])CCC(OC(=O)C(C)(O)C1(C)O)C23 (centres undefined) | 1.5% [at 38.5 µM]
8 | C[C@@H](c1ccccc1)N(C(N)=NC#N)c1cccc2ncccc12 | 2.23%
9 | COC(=O)C1=COC(O[C@@H]2O[C@H](COC(=O)/C=C/c3ccc(O)cc3)[C@@H](O)[C@H](O)[C@H]2O)C2C(CO)=CCC12 (some centres undefined) | -5.11% [at 25.3 µM]
10 | C=C1C(=O)O[C@@H]2CC(C)=C([C@@H](C)CCCOC(C)=O)[C@@H](O)[C@H]12 | 20.8% [at 38.5 µM]
11 | COC(=O)C1=COC(O[C@@H]2O[C@H](CO)[C@@H](O)[C@H](O)[C@H]2O)C2C(C)C(=O)CC12 (some centres undefined) | -3.11% [at 38.5 µM]
12 | CC1(C)CC=C(C#Cc2ccccc2)c2cc(/C=C/c3ccc(C(=O)O)cc3)ccc21 | 2.86%
13 | CC12CC(O)C(O)C=C1c1cc(O)cc(O)c1C(=O)O2 (centres undefined) | 18%
14 | CC(=O)OC(C)(C)/C=C/C(=O)[C@](C)(O)C1[C@H](O)C[C@@]2(C)[C@@H]3CC=C4[C@@H](C[C@H](O[C@@H]5O[C@H](CO)[C@@H](O)[C@H](O)[C@H]5O)C(=O)C4(C)C)[C@]3(C)C(=O)C[C@]12C (some centres undefined) | 9.63% [at 25.3 µM]
15 | CN1CCN(C2=Nc3ccccc3Nc3ccc(O)cc32)CC1 | -4.81%
16 | CC(=O)OC/C(=C/C(=O)O)CC[C@@H]1C(CO)=CC[C@@H]2C(C)(C)CCC[C@@]12C | -6.48% [at 38.5 µM]
17 | CC(=O)OC1C(CO)OC(O[C@H]2[C@H](OC(=O)[C@]34CCC(C)(C)C[C@H]3C3=CCC5[C@@]6(C)CC[C@H](O[C@@H]7O[C@H](C(=O)O)[C@@H](O)[C@H](O[C@@H]8OC[C@@H](O)[C@H](O)[C@H]8O)[C@H]7O[C@@H]7O[C@H](CO)[C@H](O)[C@H](O)[C@H]7O)[C@@](C)(C=O)C6CC[C@@]5(C)[C@]3(C)C[C@H]4O)O[C@H](C)[C@H](OC3OC(C)C(OC4OCC(O)C(O)C4O)C(O)C3O)[C@@H]2O)C(O)C1O (some centres undefined) | 33.2% [at 6.55 µM]
18 | C/C(=C\CO)CC/C=C(\C)C(=O)O[C@@H]1O[C@H](CO)[C@@H](O)[C@H](O)[C@H]1O | -4.8% [at 38.5 µM]
19 | COc1cc(C)c(C(=O)O[C@@H]2[C@H](O)[C@@H](CO)O[C@H]2n2ccc(=O)[nH]c2=O)c(OC)c1 | 2.2% [at 25.3 µM]
20 | COc1cc(/C=C/CO[C@@H]2O[C@H](CO)[C@@H](O)[C@H](O)[C@H]2O)cc(OC)c1O[C@@H]1O[C@H](CO)[C@@H](O)[C@H](O)[C@H]1O | 9.07% [at 25.3 µM]

Row | Structure (SMILES) | activity change, negative = cytotoxicity
21 | CC1=C2C(=O)C=C(CO)C2C2OC(=O)C(CS(=O)(=O)O)C2C(OC(=O)Cc2ccc(O)cc2)C1 (centres undefined) | 5.59% [at 25.3 µM]
22 | C[C@@H]1C[C@@H](O)[C@@]23CO[C@]2(CO)CCC[C@@H]3[C@@]12C[C@@H](c1ccoc1)OC2=O | -2.01% [at 38.5 µM]
23 | NC1Nc2ccccc2C1(N)CC1NC(=O)C(Cc2ccccc2)NC(=O)C(Cc2ccccc2)NC1=O (centres undefined) | 11.3% [at 25.3 µM]
24 | CC(C/C=C/C(C)(C)O)C1CCC(C)(O)C(O)C1 (centres undefined) | 12.9%
25 | CCC(C)/C=C(C)/C=C/C1=CC2=C(Cl)C(=O)C(C)(OC(C)=O)C(=O)C2=CN1C(CCCN=C(N)N)C(=O)O (centres undefined) | -5.55% [at 25.3 µM]
26 | COc1ccc(CCC(=O)O)c(O[C@@H]2O[C@H](CO)[C@@H](O)[C@H](O)[C@H]2O)c1 | 7.81% [at 38.5 µM]
27 | C=C(C)[C@@H]1CC[C@]2(C(=O)O)CC[C@]3(C)C(CCC4[C@]5(C)C(CC[C@]43C)C(C)(C)[C@@H](O)[C@@H]5C(=O)O)C12 (some centres undefined) | 3.07% [at 25.3 µM]
28 | C/C(=C/CO)CC[C@H]1[C@]2(C)C[C@H](O)CC(C)(C)[C@H]2CC[C@]1(C)O | 0% [at 38.5 µM]
29 | CCC(C)(C)C1CCc2c(sc(NC(=O)c3ccc(Br)cc3)c2C#N)C1 (centres undefined) | 21.6%
30 | C[C@@H]1O[C@@H](O[C@H]2[C@@H]3C=CO[C@@H](O[C@@H]4O[C@H](CO)[C@@H](O)[C@H](O)[C@H]4O)[C@@H]3[C@@]3(CO)O[C@@H]23)[C@H](OC(=O)/C=C/c2ccc(O)cc2)[C@H](O)[C@H]1O | 0.807% [at 25.3 µM]
31 | OC[C@H]1O[C@@H](OCc2ccccc2)[C@H](O)[C@@H](O)[C@@H]1O | -22.1%
32 | C=C1C(=O)OC2CC(COC(=O)C(C)C)=C(C(C)CCCOC(C)=O)[C@@H](OC(C)=O)C12 (some centres undefined) | -5.23% [at 25.3 µM]
33 | COc1cc(C(CO)C(OC2OC(CO)C(O)C(O)C2O)c2ccc(O)c(OC)c2)ccc1O (centres undefined) | 12.6% [at 25.3 µM]
34 | C=C1CC2C3(C)C=CC(=O)OC(C)(C)C3CC(OC(C)=O)C2(C)C2C(=O)OC(C)C(=O)C12C (centres undefined) | 4.11% [at 25.3 µM]
35 | CC(C)(O)C(O)C(=O)OCc1ccc(O[C@@H]2O[C@H](CO)[C@@H](O)[C@H](O)[C@H]2O)cc1 (some centres undefined) | -2.46% [at 25.3 µM]
36 | CC(=O)OC[C@@]12C(=O)C[C@@H](C)[C@]3(C[C@@H](c4ccoc4)OC3=O)[C@H]1CC[C@H](OC(C)=O)[C@]21CO1 | 5.66% [at 25.3 µM]
37 | Cc1cc(C)c2nc(-c3ccccn3)cc(C(=O)Nc3ccc(S(=O)(=O)Nc4onc(C)c4C)cc3)c2c1 | 1.1%
38 | CC(=O)c1ccc(O[C@@H]2OC[C@@H](O)[C@H](O)[C@H]2O[C@]2(CO)O[C@H](CO)[C@@H](O)[C@@H]2O)c(O)c1 | 3.55% [at 25.3 µM]
39 | C=C1C[C@H](O)[C@@H](O)[C@@]2(C)C1[C@@H](O)[C@H]1OC(=O)C3[C@@H](C)[C@@H](O)[C@H](O)C2[C@]31C (some centres undefined) | -2.3% [at 38.5 µM]
